# In the supplement of paper PMC8728848:
# About 410 targets per protein were measured; listed, in parts, are those with the strongest signals and a random draw of the rest.
# Key:
# Experiment in all cases: glycan array binding signal (z-score within array); higher = stronger binding
# Conditions in all cases: glycan notation: IUPAC condensed, linker removed; mutation: E227A
# [1] = molecular target: Fuc(a1-2)Gal(b1-3)GalNAc(a1-3)[Fuc(a1-2)]Gal(b1-4)Glc
# Method in brief: (§1)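 Glycan array data were curated from 3228 arrays in the Consortium for Functional Glycomics database and kept only where the protein sequence was available. Glycan names were converted to IUPAC-condensed notation, and columns mapping to the same glycan were averaged. The binding signal is a within-array Z-score, averaged across arrays of the same protein sequence at different concentrations or buffers and across linkers. Negative Z-scores can be read as non-binding.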
# [2] = molecular target: Fuc(a1-2)Gal(b1-3)GlcNAc(b1-3)[Gal(b1-4)GlcNAc(b1-6)]Gal(b1-4)Glc
# Method in brief: as §1
# [3] = molecular target: Fuc(a1-2)Gal(b1-3)[Fuc(a1-4)]GlcNAc(b1-2)Man(a1-3)[Fuc(a1-2)Gal(b1-3)[Fuc(a1-4)]GlcNAc(b1-2)Man(a1-3)]Man(b1-4)GlcNAc(b1-4)GlcNAc
# Method in brief: as §1
# [4] = molecular target: Fuc(a1-2)Gal(b1-4)Fuc(a1-3)]GlcNAc(b1-2)Man(a1-3)[Fuc(a1-2)Gal(b1-4)[Fuc(a1-3)]GlcNAc(b1-2)Man(a1-6)]Man(b1-4)GlcNAc(b1-4)GlcNAc
# Method in brief: as §1
# [5] = molecular target: Fuc(a1-2)[Gal(a1-3)]Gal(b1-3)GlcNAc(b1-3)GalNAc
# Method in brief: as §1
# [6] = molecular target: Fuc(a1-2)[Gal(a1-3)]Gal(b1-4)[Fuc(a1-3)]GlcNAc(b1-3)GalNAc
# Method in brief: as §1
# [7] = molecular target: Fuc(a1-2)[Gal(a1-4)]Gal(b1-4)GlcNAc
# Method in brief: as §1
# [8] = molecular target: Fuc(a1-2)[GalNAc(a1-3)]Gal(b1-3)GlcNAc(b1-3)GalNAc
# Method in brief: as §1
# [9] = molecular target: Fuc(a1-2)[GalNAc(a1-3)]Gal(b1-4)[Fuc(a1-3)]GlcNAc
# Method in brief: as §1
# [10] = molecular target: Fuc(a1-2)[GalNAc(b1-3)]Gal
# Method in brief: as §1
# [11] = molecular target: Fuc(a1-3)[Gal(b1-4)]GlcNAc6S
# Method in brief: as §1
# [12] = molecular target: Fuc(a1-3)[Gal3S(b1-4)]Glc
# Method in brief: as §1
# [13] = molecular target: Gal(b1-2)Gal
# Method in brief: as §1
# [14] = molecular target: Gal(b1-3)Gal(b1-4)GlcNAc
# Method in brief: as §1
# [15] = molecular target: Gal(b1-3)GalNAc
# Method in brief: as §1
# [16] = molecular target: Gal(b1-3)GalNAc(b1-4)Gal(b1-4)Glc
# Method in brief: as §1
# [17] = molecular target: Gal(b1-3)GlcNAc(a1-6)Gal(b1-4)GlcNAc
# Method in brief: as §1
# [18] = molecular target: Gal(b1-3)GlcNAc(b1-6)Gal(b1-4)GlcNAc
# Method in brief: as §1
# [19] = molecular target: Gal(b1-3)GlcNAc6S
# Method in brief: as §1
# [20] = molecular target: Gal(b1-4)Glc
# Method in brief: as §1
# [21] = molecular target: Gal(b1-4)GlcNAc(b1-3)Gal(b1-4)GlcNAc(b1-3)Gal(b1-4)GlcNAc(b1-2)Man(a1-3)[Gal(b1-4)GlcNAc(b1-3)Gal(b1-4)GlcNAc(b1-3)Gal(b1-4)GlcNAc(b1-2)Man(a1-6)]Man(b1-4)GlcNAc(b1-4)GlcNAc
# Method in brief: as §1
# [22] = molecular target: Gal(b1-4)GlcNAc(b1-3)Gal(b1-4)GlcNAc(b1-3)Gal(b1-4)GlcNAc(b1-2)[Gal(b1-4)GlcNAc(b1-3)Gal(b1-4)GlcNAc(b1-3)Gal(b1-4)GlcNAc(b1-6)]Man(a1-6)[Gal(b1-4)GlcNAc(b1-3)Gal(b1-4)GlcNAc(b1-3)Gal(b1-4)GlcNAc(b1-2)Man(a1-3)]Man(b1-4)GlcNAc(b1-4)[Fuc(a1-6)]GlcNAc
# Method in brief: as §1
# [23] = molecular target: Gal(b1-4)GlcNAc(b1-6)[Gal(b1-3)]GalNAc
# Method in brief: as §1
# [24] = molecular target: Gal3S(b1-4)Glc
# Method in brief: as §1
# [25] = molecular target: Gal6S(b1-3)GlcNAc6S
# Method in brief: as §1
# [26] = molecular target: Gal6S(b1-4)Glc
# Method in brief: as §1
binder,measurement,setting,value
"Epa1-NP-mutant-E227A (Candida glabrata), Q6VBJ0 (protein) MILNPALFLNKCVCIYTTLILLLLTNGGYATSSNDISLASKDPTTFPLGCSPDITTPKKGLSMELYSYDFRKKGSYPCWDAAYLDPNYPRTGYKSHRLLAKVDGVTGNINFYYHATKGCTPQLGHLPASYNYPKPLTMTNFTMLLYGYFRPKVTGFHTFTISADDLLFVNFGAGNAFDCCRRDSSADHFGNYQAYAIWGSKTAKDELTVHLDAGVYYPIRLFYNNRAYDGALSFTFKTESNENTVSDFSEYFFSLDDTEEGCPGLISYDSSCASVKTSKIIGIDYHTETPNENLVPITKTIYHLGIPCTGTTTTPLCGSGFYDPLANKCVTINTSSTSSVTKTTSHTTSKEVSFHSSISSQKTLIPKSIPSPYGPIKSQSIPTEMETSSEISSSEYAFSDVISTPSHSPYTKKHSSLNSSSYTSTVIHSLTSYSISQGIFSTSLSEQNITSKSSTDKFSTATSMSNNITQSSIIISQFSTNNENYTTTSMHTSSDKISTETLNNSISTTTSILFSNSSTILKNNTTIISSDKDTHYHPVNPTIVCSTNKTEIICASITQPSISNSNNHWSSSVLKFNSTTVRSTLPSSAGSNETSINVPFSSSTESNTSTSSTSTSNSKMVRSTLPSSAGSNETSISVPFSSSTESNTSTSSTSTSNSKMVRSTLPSSAGSNETSINVPFSSSTESNTSTSSTSTSNSKTVRSTPFSSAGIIMTSLSQRNNKSASSYASSNSKCYNTADSCRKVHSTPSYLLTSSYTSEGVDYDCSLVSTKLKINDTNCVNNKHTTKSCLKTSVTTTIPTLEIKTARKSSSNTIGLHSYPTSSPNKSISSAPIIGYISSFKTIKTASPSYQTSDLTTITTITSLNNPGSTAVENTHESNDKSRKTSSNDISSKHSVIKETKDAVESSNKSHQTNTLKCSSIIIASSSHNSYESLGGTTLTLTLSKVYSPQNNDTLPFLEISEVNPSRTVLPESSKMMQYLTSTEERNKTARNTIATNIVSISTFHFEGEGNAIRMGYTQLLLMLIGIIVMNIGT",glycan array binding signal (z-score),[1],-0.214
same,glycan array binding signal (z-score),[2],-0.138
same,glycan array binding signal (z-score),[3],-0.162
same,glycan array binding signal (z-score),[4],-0.184
same,glycan array binding signal (z-score),[5],-0.204
same,glycan array binding signal (z-score),[6],-0.168
same,glycan array binding signal (z-score),[7],-0.221
same,glycan array binding signal (z-score),[8],-0.197
same,glycan array binding signal (z-score),[9],-0.13
same,glycan array binding signal (z-score),[10],-0.161
same,glycan array binding signal (z-score),[11],-0.143
same,glycan array binding signal (z-score),[12],-0.172
same,glycan array binding signal (z-score),[13],-0.041
same,glycan array binding signal (z-score),[14],2.03
same,glycan array binding signal (z-score),[15],1.28
same,glycan array binding signal (z-score),[16],3.42
same,glycan array binding signal (z-score),[17],-0.057
same,glycan array binding signal (z-score),[18],7.88
same,glycan array binding signal (z-score),[19],1.37
same,glycan array binding signal (z-score),[20],-0.13
same,glycan array binding signal (z-score),[21],0.626
same,glycan array binding signal (z-score),[22],1.15
same,glycan array binding signal (z-score),[23],1.27
same,glycan array binding signal (z-score),[24],-0.193
same,glycan array binding signal (z-score),[25],1.88
same,glycan array binding signal (z-score),[26],4.56
